Source: PubChem BioAssay
Many of the other results were omitted from the sample, so hits are more common in it than they were.
Marburg entry inh: Marburg virus entry inhibition; Marburg virus pseudotyped entry inhibition, cell reporter; actives 1.8% (n = 300,000); Potency, µM (highest dose often 37.8 µM), without a hit: at the top dose activity change, negative = inhibition, hits mostly inhibitors; calls by dose curve; tested in HEK293 cells; also: potency is read from the fitted curve at half-maximal effect; % is scaled to controls: 0 for no effect and ±100 for the full control effect
CHX counter: affects cycloheximide protein synthesis inhibition readout, counter-screen | cell reporter, cycloheximide protein synthesis inhibition counterscreen | max response, % | actives 12% (n = 300,000) | AID 2314; in the data active = max response mostly above about 13%, no sharp cut-off; inactive = mostly below about 14%; also: read at 38.3 µM for the half of the compounds with a filed dose; 0% is about no effect
VACV mCherry inh: vaccinia inhibition (mCherry reporter). actives 0.63% (n = 310,000). Potency, µM (series often up to 36.5 µM), for inactives: at the top dose activity change, negative = inhibition, actives largely listed as inhibitors. AID 720579. Vaccinia virus mCherry reporter infection, fluorescence; calls by dose curve; tested in A549 cells; also: potency is read from the fitted curve at half-maximal effect; % is scaled to controls: 0 for no effect and ±100 for the full control effect; nearly all actives have a fitted effect of over 35% in size
Shiga toxin inh: blocks Shiga toxin action in Vero cells; inhibition, % at 38.7 µM; AID 2315; actives 9.2% (n = 290,000); Vero cells, Shiga toxin protein synthesis inhibition reporter; in the data active = inhibition mostly above about 28%, no sharp cut-off; inactive = mostly below about 43%; also: 0% is about no effect
Vaccinia Venus: vaccinia inhibition (Venus reporter); Vaccinia virus Venus reporter expression, fluorescence; Potency, µM (highest dose often 36.5 µM), for the others: at the highest dose activity change, negative = inhibition, hits mostly inhibitors; actives 0.46% (n = 330,000); calls by dose curve; tested in A549 cells; also: potency is read from the fitted curve at half-maximal effect; % is scaled to controls: 0 for no effect and ±100 for the full control effect; nearly all actives have a fitted effect of over 30% in size
LASV entry inh: blocks Lassa virus binding to or entry into cells | Lassa virus pseudotype entry inhibition, cell reporter | Potency, µM (top dose mostly 37.9 µM), for inactives: at the highest dose activity change, negative = inhibition, hits mostly inhibitors | actives 1.2% (n = 300,000); calls by dose curve; tested in HEK293 cells; also: potency is read from the fitted curve at half-maximal effect; % is scaled to controls: 0 for no effect and ±100 for the full control effect; nearly all actives have a fitted effect of over 50% in size
* marks the source's active call; other numbers are inactive results; [ ] = dose if it differs, or a comment.

O=c1oc2ccccc2nc1/C=C(\O)c1ccc(Br)cc1 was read as CHX counter 27* and Shiga toxin inh 39*.
`COCc1cc(C)nc2sc(C(=O)Nc3ccc(C(C)=O)cc3)c(N)c12` gave Marburg entry inh inconclusive, VACV mCherry inh inactive, Vaccinia Venus -6% and LASV entry inh 5%[46.1 µM].
CC[C@H](C)[C@H](NC(=O)[C@H](CO)NC(=O)[C@@H](NC(=O)[C@H](CO)NC(=O)[C@@H](NC(=O)[C@H](CC(N)=O)NC(=O)[C@H](Cc1ccccc1)NC(=O)[C@H](CO)NC(=O)[C@H](CS)NC(=O)[C@H](CC(N)=O)NC(=O)[C@H](CCCCN)NC(=O)[C@@H](NC(=O)[C@H](CCC(=O)O)NC(=O)CN)[C@@H](C)CC)[C@@H](C)CC)[C@@H](C)O)C(=O)N[C@@H](CCCN=C(N)N)C(=O)O was read as CHX counter -6 and Shiga toxin inh -3.
CCN(CC)CCCN=C1N[C@@H](c2cccc(F)c2)C(C(=O)OC)=C(C)N1Cc1ccccc1 was read as VACV mCherry inh inconclusive and Vaccinia Venus 28µM*.
`CCOC(=O)c1cnc(SCC(=O)N2CCN(C(=O)c3ccco3)CC2)nc1N` gave Marburg entry inh inconclusive, CHX counter -2, Shiga toxin inh -8 and LASV entry inh inconclusive.
Screening COCC(=O)Nc1ccc2nc3n(c(=O)c2c1)CCCCC3 returned CHX counter 12* and Shiga toxin inh 13.
COc1cccc(C(=O)Nc2ccc3ccccc3c2)c1 was read as Marburg entry inh inconclusive, CHX counter 40*, VACV mCherry inh inactive, Vaccinia Venus -7% and LASV entry inh inconclusive.
For COc1ccccc1OCc1ccc(C(=O)N2CCN(C(=O)c3ccco3)CC2)cc1 the results were Marburg entry inh -3%, CHX counter -6, VACV mCherry inh inactive, Shiga toxin inh -9, Vaccinia Venus -12% and LASV entry inh -6%.
`Cc1cccc(NC2=NC(C)(C)N=C(N)N2)c1` gave Marburg entry inh inconclusive, CHX counter -2, VACV mCherry inh inconclusive, Shiga toxin inh 30, Vaccinia Venus 1µM* and LASV entry inh inconclusive.
Cc1nc2ccccc2c(=O)n1/N=C/c1ccc2ccccc2c1O was read as CHX counter 46* and Shiga toxin inh 74*.
`CC(=O)N1CCc2cc(N=NC3=C(O)CC(C)(C)CC3=O)ccc21` gave Marburg entry inh inconclusive, CHX counter 27*, Shiga toxin inh 46* and LASV entry inh -23%.
Screening COc1cc(/C=N/NC(=O)CSc2cc(C)c(Br)cc2C)ccc1O returned Marburg entry inh -17%, CHX counter -1, Shiga toxin inh -9 and LASV entry inh inconclusive.
Screening COc1ccc(C(=O)NN/C(=N/S(=O)(=O)c2ccc(C)cc2)c2ccccc2)cc1 returned Marburg entry inh inconclusive, CHX counter 52*, VACV mCherry inh inactive, Shiga toxin inh 59*, Vaccinia Venus -10% and LASV entry inh 8.9µM*.
Cc1cc(=O)n2c(C(=O)Nc3ccc(F)c(Cl)c3)c(C(=O)Nc3cccc(C)c3C)sc2n1 was read as Marburg entry inh -2%[46.1 µM], VACV mCherry inh 2%, Vaccinia Venus 6% and LASV entry inh inconclusive.
Cc1csc(NC(=O)c2ccc(COc3ccccc3)o2)n1 was read as Marburg entry inh inconclusive, CHX counter 49*, VACV mCherry inh -5%, Shiga toxin inh 90*, Vaccinia Venus -23% and LASV entry inh -11%.
C/C(CC(=O)Nc1ccc2c(c1)OCCO2)=N\NC(=O)c1ccccc1Cl was read as Marburg entry inh 19%[46.1 µM], CHX counter 20*, VACV mCherry inh -16%, Shiga toxin inh 76, Vaccinia Venus -22% and LASV entry inh -13%.
COc1ccc(Cl)cc1-c1ccc(C(=O)O)o1 was read as CHX counter 4 and Shiga toxin inh inactive.
O=C1CCCC(O)=C1N=Nc1cccc(C(=O)O)c1 was read as Marburg entry inh inconclusive, CHX counter 17*, VACV mCherry inh -13%, Shiga toxin inh 59, Vaccinia Venus -6% and LASV entry inh inconclusive.
`O=C(c1ccc(COc2ccccc2Br)o1)N1CCCCCC1` gave Marburg entry inh -4%, CHX counter 26*, VACV mCherry inh -10%, Shiga toxin inh 32*, Vaccinia Venus -12% and LASV entry inh 10%.
CCOC(=O)N1CCN(C(=O)c2ccc(Cl)c(S(=O)(=O)N3CCCC3)c2)CC1 was read as Marburg entry inh -13%, CHX counter 1, VACV mCherry inh -7%, Shiga toxin inh -17, Vaccinia Venus -17% and LASV entry inh -5%.
For CSc1nsc(SC)c1NC(=O)OCc1ccccc1 the results were Marburg entry inh 16%, CHX counter 22*, Shiga toxin inh 45 and LASV entry inh -8%.
Screening Cc1ccc(SCCNC(=O)c2ccc(C)c(S(=O)(=O)Nc3ccccc3C)c2)cc1 returned Marburg entry inh 23µM*, CHX counter -4, VACV mCherry inh -19%, Shiga toxin inh -16, Vaccinia Venus -22% and LASV entry inh 10µM*.
For O=C(/C=C/c1c(F)cccc1Cl)NCc1ccco1 the results were Marburg entry inh 2%, CHX counter 39*, VACV mCherry inh inactive, Shiga toxin inh 182*, Vaccinia Venus inconclusive and LASV entry inh 3%.
COc1cc(OC)cc(C(=O)Nc2ccccc2C(=O)N2CCCC2)c1 was read as Marburg entry inh -6%, CHX counter 30*, Shiga toxin inh 60*, Vaccinia Venus 3% and LASV entry inh 3%.
For O=C(CN1CCN(S(=O)(=O)c2ccc(Br)cc2)CC1)N/N=C/c1ccc(Cl)c([N+](=O)[O-])c1 the results were Marburg entry inh 15µM*, CHX counter 5, VACV mCherry inh -20%, Shiga toxin inh -10, Vaccinia Venus -20% and LASV entry inh inconclusive.
Screening CC(C)(C)C(=O)COC(=O)c1cc2ccccc2cc1O returned Marburg entry inh 19%, CHX counter 25*, Shiga toxin inh 39 and LASV entry inh 7%.
Screening CCCNC(=O)c1n[nH]c2c1CC(C(C)(C)CC)CC2 (centres undefined) returned VACV mCherry inh inactive and Vaccinia Venus inconclusive.
C/C(=N\NC(=O)c1ccccc1)c1ccccc1F was read as Marburg entry inh inconclusive, CHX counter 26*, VACV mCherry inh inactive, Shiga toxin inh 87*, Vaccinia Venus -9% and LASV entry inh 15%[46.1 µM].
CCOC(=O)c1oc2cccc(O)c2c1CN1CCOCC1 was read as Marburg entry inh 3%, CHX counter -2, VACV mCherry inh -23%, Shiga toxin inh -17, Vaccinia Venus -14% and LASV entry inh 1%.
Screening O=C(Cc1ccccc1)c1nnc(-c2ccccc2)o1 returned Marburg entry inh inconclusive, CHX counter 14*, VACV mCherry inh -3%, Shiga toxin inh 25, Vaccinia Venus -6% and LASV entry inh -2%.
`CC1CCC(C(C)C)C(OC(=O)COC(=O)c2ccc(=O)[nH]c2)C1` (centres undefined) gave Marburg entry inh -14%, CHX counter -2, VACV mCherry inh -20%, Shiga toxin inh -5, Vaccinia Venus -21% and LASV entry inh -16%.
